Results published in the supplement of paper PMC9446081.
± gives the standard deviation of the averaged measurements.

What was measured:
Test in all cases: relative enzymatic activity vs untreated control (fraction); higher = less inhibition
Settings in all cases: 100 µM; incubation time: 2 h at 37 C
DNA gyrase = system: DNA gyrase
Description: (§1)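 In vitro enzymatic inhibition assays (ProFoldin kits) for 12 purified essential E. coli enzymes or complexes, each treated with 218 active antibacterial compounds at 100 µM for 2 h at 37°C. Read-outs were fluorescence or absorbance (phosphate detection, dye binding), converted to activity via standard curves and expressed relative to untreated DMSO controls.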

DNA helicase = DNA helicase (UniProt P0ACB1)
Chain of DNA helicase (P0ACB1 whole entry): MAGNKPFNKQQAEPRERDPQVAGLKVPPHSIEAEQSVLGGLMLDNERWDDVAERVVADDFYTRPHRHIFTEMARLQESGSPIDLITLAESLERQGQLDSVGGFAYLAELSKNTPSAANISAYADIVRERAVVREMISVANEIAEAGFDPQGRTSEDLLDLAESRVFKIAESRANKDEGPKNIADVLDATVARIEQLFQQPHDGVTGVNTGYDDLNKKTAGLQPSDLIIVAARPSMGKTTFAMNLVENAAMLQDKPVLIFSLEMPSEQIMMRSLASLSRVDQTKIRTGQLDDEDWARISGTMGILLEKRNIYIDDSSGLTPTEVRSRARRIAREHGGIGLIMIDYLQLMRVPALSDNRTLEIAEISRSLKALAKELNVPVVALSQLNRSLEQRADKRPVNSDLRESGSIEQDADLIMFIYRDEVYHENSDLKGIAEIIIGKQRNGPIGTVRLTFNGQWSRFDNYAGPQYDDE
Description: as §1

DNA ligase = DNA ligase (UniProt B1XA82)
Chain of DNA ligase (B1XA82 whole entry): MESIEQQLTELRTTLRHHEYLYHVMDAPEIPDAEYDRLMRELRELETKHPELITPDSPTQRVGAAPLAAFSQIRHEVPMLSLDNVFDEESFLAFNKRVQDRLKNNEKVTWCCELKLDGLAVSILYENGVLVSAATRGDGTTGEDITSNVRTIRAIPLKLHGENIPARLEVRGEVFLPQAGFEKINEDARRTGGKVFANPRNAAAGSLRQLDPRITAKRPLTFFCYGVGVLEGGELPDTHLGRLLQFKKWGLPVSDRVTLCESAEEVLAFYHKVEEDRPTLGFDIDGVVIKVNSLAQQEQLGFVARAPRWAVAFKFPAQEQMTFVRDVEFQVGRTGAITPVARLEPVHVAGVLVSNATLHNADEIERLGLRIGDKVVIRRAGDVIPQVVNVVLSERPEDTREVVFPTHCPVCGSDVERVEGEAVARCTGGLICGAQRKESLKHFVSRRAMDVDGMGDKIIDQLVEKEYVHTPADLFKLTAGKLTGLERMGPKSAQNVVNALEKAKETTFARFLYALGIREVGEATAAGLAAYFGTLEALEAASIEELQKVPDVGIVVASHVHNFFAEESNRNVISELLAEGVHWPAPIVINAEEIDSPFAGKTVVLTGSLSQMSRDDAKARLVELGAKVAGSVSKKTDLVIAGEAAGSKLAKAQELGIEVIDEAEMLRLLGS
Description: as §1

DNA polymerase = DNA polymerase (UniProt P10443)
Chain of DNA polymerase (P10443 whole entry): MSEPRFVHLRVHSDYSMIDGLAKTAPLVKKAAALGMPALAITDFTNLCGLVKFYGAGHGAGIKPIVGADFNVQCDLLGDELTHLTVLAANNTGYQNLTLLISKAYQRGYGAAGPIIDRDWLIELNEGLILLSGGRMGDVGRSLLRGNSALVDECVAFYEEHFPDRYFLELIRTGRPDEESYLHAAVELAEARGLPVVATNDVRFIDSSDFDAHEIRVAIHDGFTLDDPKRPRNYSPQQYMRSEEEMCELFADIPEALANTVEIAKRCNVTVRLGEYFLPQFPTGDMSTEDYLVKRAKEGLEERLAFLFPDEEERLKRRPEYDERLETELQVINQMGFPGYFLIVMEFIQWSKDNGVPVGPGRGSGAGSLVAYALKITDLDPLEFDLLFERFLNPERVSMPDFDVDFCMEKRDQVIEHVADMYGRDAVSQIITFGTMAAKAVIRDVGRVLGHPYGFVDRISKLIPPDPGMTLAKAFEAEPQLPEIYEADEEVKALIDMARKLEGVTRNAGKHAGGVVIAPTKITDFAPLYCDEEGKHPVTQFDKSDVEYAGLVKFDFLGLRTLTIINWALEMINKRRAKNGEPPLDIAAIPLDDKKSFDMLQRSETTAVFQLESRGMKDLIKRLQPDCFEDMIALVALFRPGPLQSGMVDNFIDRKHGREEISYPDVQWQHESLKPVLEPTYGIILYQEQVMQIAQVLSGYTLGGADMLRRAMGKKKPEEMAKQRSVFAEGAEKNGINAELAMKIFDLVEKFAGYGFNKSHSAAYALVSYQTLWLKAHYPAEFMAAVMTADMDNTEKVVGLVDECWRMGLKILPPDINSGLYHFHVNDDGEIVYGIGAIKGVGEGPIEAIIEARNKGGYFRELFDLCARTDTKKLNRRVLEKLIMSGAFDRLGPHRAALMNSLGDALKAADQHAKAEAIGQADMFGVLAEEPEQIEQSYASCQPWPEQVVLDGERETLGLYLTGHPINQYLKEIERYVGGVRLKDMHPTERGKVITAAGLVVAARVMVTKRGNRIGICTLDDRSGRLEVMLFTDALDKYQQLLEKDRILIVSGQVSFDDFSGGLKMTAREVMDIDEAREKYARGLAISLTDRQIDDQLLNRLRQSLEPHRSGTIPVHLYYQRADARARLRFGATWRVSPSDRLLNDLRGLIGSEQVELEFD
Description: as §1

DNA primase = DNA primase (UniProt P0ABS7)
Chain of DNA primase (P0ABS7 whole entry): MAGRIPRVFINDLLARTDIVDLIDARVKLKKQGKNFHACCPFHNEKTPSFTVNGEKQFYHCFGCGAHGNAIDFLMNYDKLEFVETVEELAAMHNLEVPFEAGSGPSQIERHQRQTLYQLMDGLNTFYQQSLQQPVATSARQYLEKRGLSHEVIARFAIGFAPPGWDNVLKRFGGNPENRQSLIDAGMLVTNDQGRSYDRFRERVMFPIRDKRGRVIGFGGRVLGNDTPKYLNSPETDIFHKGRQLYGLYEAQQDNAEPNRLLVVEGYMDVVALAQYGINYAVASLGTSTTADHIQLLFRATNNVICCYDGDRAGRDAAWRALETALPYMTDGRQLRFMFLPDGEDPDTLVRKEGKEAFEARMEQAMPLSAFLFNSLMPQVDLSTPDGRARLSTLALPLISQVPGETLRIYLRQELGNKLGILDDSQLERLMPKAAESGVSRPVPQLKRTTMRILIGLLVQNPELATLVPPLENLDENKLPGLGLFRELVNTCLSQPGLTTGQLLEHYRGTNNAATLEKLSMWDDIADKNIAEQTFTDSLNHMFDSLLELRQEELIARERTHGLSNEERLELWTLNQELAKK
Description: as §1

GlmU = GlmU (UniProt A7ZTU1)
Chain of GlmU (A7ZTU1 whole entry, looked up): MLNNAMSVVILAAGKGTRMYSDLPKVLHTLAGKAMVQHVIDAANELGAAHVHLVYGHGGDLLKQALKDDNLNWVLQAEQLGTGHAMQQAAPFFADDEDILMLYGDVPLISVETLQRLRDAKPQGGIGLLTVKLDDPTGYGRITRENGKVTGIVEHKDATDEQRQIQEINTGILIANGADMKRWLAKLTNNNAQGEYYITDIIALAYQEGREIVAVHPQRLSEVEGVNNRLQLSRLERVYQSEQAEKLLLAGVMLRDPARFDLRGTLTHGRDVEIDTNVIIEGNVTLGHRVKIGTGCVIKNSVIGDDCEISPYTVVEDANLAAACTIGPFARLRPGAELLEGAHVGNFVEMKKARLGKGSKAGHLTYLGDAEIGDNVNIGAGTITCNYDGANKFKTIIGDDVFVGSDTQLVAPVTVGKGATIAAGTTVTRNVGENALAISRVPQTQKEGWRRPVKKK
Description: as §1

Guanlyate kinase = Guanlyate kinase (UniProt Q0TBG1)
Chain of Guanlyate kinase (Q0TBG1 whole entry): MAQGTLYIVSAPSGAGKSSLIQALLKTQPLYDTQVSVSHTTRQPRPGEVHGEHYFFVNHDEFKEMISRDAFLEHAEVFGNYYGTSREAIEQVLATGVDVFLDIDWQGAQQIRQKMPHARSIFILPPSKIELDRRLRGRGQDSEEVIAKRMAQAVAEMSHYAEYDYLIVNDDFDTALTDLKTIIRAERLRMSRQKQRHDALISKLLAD
Description: as §1

MurA = MurA (UniProt Q3YX52)
Chain of MurA (Q3YX52 whole entry): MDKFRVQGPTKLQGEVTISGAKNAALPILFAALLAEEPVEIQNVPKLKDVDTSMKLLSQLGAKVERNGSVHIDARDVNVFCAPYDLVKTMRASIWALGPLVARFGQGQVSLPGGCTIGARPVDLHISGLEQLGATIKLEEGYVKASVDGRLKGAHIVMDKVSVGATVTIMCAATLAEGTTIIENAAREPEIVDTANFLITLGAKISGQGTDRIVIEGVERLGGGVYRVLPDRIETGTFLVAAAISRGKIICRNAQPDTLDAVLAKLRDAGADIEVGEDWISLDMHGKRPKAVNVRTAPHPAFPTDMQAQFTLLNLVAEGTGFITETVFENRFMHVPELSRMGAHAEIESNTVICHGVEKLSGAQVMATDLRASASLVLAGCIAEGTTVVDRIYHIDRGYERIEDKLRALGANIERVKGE
Description: as §1

MurD = biological target: T1, MurD (UniProt P14900)
T1 sequence (whole entry): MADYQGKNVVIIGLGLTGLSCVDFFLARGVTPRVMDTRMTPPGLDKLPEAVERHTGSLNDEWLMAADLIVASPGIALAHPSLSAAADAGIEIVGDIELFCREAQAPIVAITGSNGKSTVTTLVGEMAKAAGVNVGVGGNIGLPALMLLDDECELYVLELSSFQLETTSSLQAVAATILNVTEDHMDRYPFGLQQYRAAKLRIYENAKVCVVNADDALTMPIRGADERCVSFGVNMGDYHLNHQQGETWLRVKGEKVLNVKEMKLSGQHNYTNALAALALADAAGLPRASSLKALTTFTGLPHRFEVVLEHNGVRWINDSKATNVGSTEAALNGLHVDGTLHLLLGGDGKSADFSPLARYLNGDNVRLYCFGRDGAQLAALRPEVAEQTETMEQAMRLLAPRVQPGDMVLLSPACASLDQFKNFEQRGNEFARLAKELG
Description: as §1

MurF = biological target: T2, MurF (UniProt P11880)
T2 sequence (whole entry): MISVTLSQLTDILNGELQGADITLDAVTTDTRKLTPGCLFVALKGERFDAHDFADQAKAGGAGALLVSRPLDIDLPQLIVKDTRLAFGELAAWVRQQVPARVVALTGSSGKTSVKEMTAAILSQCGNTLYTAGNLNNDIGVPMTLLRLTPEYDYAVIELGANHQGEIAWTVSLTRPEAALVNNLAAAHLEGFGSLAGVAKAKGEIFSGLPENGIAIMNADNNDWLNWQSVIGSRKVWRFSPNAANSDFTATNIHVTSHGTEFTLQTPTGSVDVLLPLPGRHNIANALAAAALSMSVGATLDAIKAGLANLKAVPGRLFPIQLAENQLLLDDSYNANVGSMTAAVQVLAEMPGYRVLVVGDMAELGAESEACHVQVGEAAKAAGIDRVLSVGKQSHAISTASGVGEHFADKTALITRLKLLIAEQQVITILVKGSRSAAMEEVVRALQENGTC
Description: as §1

RNA polymerase = system: RNA polymerase
Description: as §1

| SMILES | relative enzymatic activity (DNA gyrase) | relative enzymatic activity (DNA helicase) | relative enzymatic activity (DNA ligase) | relative enzymatic activity (DNA polymerase) | relative enzymatic activity (DNA primase) | relative enzymatic activity (GlmU) | relative enzymatic activity (Guanlyate kinase) | relative enzymatic activity (MurA) | relative enzymatic activity (MurD) | relative enzymatic activity (MurF) | relative enzymatic activity (RNA polymerase) |
| --- | --- | --- | --- | --- | --- | --- | --- | --- | --- | --- | --- |
| NC[C@H]1O[C@H](O[C@H]2[C@H](O)[C@@H](O[C@H]3O[C@H](CO)[C@@H](O)[C@H](N)[C@H]3O)[C@H](N)C[C@@H]2N)[C@H](N)C[C@@H]1O | 0.902 ± 0.18 | 0.378 ± 0.22 | 0.91 ± 0.034 | 1.19 ± 0.21 | 0.572 ± 0.14 | 1.02 ± 0.033 | 0.443 ± 0.1 | 0.747 ± 0.093 | 0.609 ± 0.42 | 0.956 ± 0.23 | 0.906 ± 0.048 |
| N[C@@H]1[C@H]2CN(c3nc4c(cc3F)c(=O)c(C(=O)O)cn4-c3ccc(F)cc3F)C[C@@H]12 | 0.0708 ± 0.1 | 0.354 ± 0.0078 | 1.04 ± 0.084 | 1.14 ± 0.23 | 0.689 ± 0.063 | 0.912 ± 0.029 | 0.937 ± 0.033 | 0.596 ± 0.17 | 0.555 ± 0.39 | 0.928 ± 0.22 | 0.783 ± 0.071 |
| CCCC[P+](CCCC)(CCCC)Cc1ccc(NC(=O)[C@@H](Cc2ccc3ccccc3c2)N=C(NC2CCCCC2)NC2CCCCC2)cc1 | 0.0368 ± 0.052 | 0.0252 ± 0.0031 | 0.897 ± 0.14 | 0.636 ± 0.1 | 0.576 ± 0.037 | 0.139 ± 0.0022 | 0.245 ± 0.019 | 0.0381 ± 0.0081 | 0.092 ± 0.023 | 0.108 ± 0.018 | 0.2596 ± 0.002 |
| CC1CCc2c(N3CCC(O)CC3)c(F)cc3c(=O)c(C(=O)O)cn1c23 (stereo unspecified) | 0.0257 ± 0.036 | 0.552 ± 0.1 | 0.916 ± 0.018 | 1.19 ± 0.29 | 0.8373 ± 0.0067 | 0.9778 ± 0.0021 | 0.957 ± 0.071 | 0.8065 ± 0.0039 | 0.566 ± 0.37 | 1.102 ± 0.0015 | 0.85 ± 0.059 |
| CON=C(C(=O)NC1C(=O)N2C(C(=O)O)=C(CSC(=O)c3ccco3)CSC12)c1csc(N)n1.Cl (stereo unspecified) | 0.933 ± 0.033 | 0.388 ± 0.053 | 1.07 ± 0.033 | 0.476 ± 0.67 | 0.657 ± 0.15 | 0.844 ± 0.063 | 0.949 ± 0.12 | 0.0647 ± 0.013 | 0.551 ± 0.37 | 0.95 ± 0.2 | 0.832 ± 0.051 |
| CC1CCC2(C)C(C=O)=CCCC2C1(C)CC1OC(O)C(=O)C12CO2 (stereo unspecified) | 0.075 ± 0.11 | 0.688 ± 0.45 | 1.12 ± 0.035 | 1.15 ± 0.2 | 0.89 ± 0.017 | 1.008 ± 0.0078 | 0.956 ± 0.024 | 0.662 ± 0.12 | 0.612 ± 0.41 | 0.577 ± 0.81 | 1.06 ± 0.13 |
| Nc1ncn(C2OC(CO)C(O)C2O)c(=O)n1 (stereo unspecified) | 0.722 ± 0.32 | 0.653 ± 0.16 | 1.318 ± 0.003 | 1.27 ± 0.31 | 0.709 ± 0.21 | 1.14 ± 0.13 | 0.934 ± 0.14 | 0.786 ± 0.13 | 0.61 ± 0.4 | 0.987 ± 0.21 | 1.01 ± 0.18 |
| CCN1CCN(c2cc3c(cc2F)c(=O)c(C(=O)O)cn3C2CC2)CC1 | 0.0177 ± 0.025 | 0.462 ± 0.018 | 1.05 ± 0.34 | 1.15 ± 0.22 | 0.617 ± 0.12 | 1 ± 0.11 | 0.894 ± 0.05 | 0.659 ± 0.029 | 0.59 ± 0.4 | 0.88 ± 0.13 | 0.808 ± 0.02 |
| CC[C@H](C)C[C@H](C)CCCCCCCCC(=O)N[C@H]1C[C@@H](O)[C@@H](NCCN)NC(=O)[C@@H]2[C@@H](O)CCN2C(=O)[C@H]([C@H](O)CCN)NC(=O)[C@H]([C@H](O)[C@@H](O)c2ccc(O)cc2)NC(=O)[C@@H]2C[C@@H](O)CN2C(=O)[C@H]([C@@H](C)O)NC1=O | 0.131 ± 0.067 | 0.0208 ± 0.022 | 0.699 ± 0.13 | 0.2437 ± 0.00079 | 0.766 ± 0.017 | 1.03 ± 0.013 | 1.09 ± 0.022 | 0.522 ± 0.47 | 0.706 ± 0.5 | 1.39 ± 0.62 | 0.408 ± 0.013 |
| O=C(Cn1cnnn1)NC1C(=O)N2C(C(=O)O)=C(CSc3nncs3)CSC12 (stereo unspecified) | 0.793 ± 0.43 | 0.757 ± 0.21 | 0.955 ± 0.18 | 0.505 ± 0.68 | 0.828 ± 0.017 | 1.045 ± 0.0046 | 0.932 ± 0.17 | 0.307 ± 0.16 | 0.598 ± 0.37 | 1.01 ± 0.22 | 0.799 ± 0.011 |
| O=C1CN(/N=C/c2ccc([N+](=O)[O-])o2)C(=O)N1 | 0.715 ± 0.42 | 0.621 ± 0.24 | 0.855 ± 0.16 | 0.649 ± 0.36 | 0.764 ± 0.037 | 0.999 ± 0.044 | 0.842 ± 0.048 | 0.665 ± 0.11 | 0.481 ± 0.61 | 0.963 ± 0.21 | 0.745 ± 0.068 |
| COC1(NC(=O)C(C(=O)[O-])c2ccc(O)cc2)C(=O)N2C(C(=O)[O-])=C(CSc3nnnn3C)COC21.[Na+].[Na+] (stereo unspecified) | 1.04 ± 0.15 | 0.607 ± 0.17 | 1.25 ± 0.16 | 1.27 ± 0.34 | 0.693 ± 0.17 | 0.998 ± 0.085 | 1.02 ± 0.11 | 0.069 ± 0.017 | 0.584 ± 0.39 | 0.913 ± 0.23 | 0.848 ± 0.071 |
| COC1C=COC2(C)Oc3c(C)c(O)c4c(O)c(c(C=NN5CCN(C)CC5)c(O)c4c3C2=O)NC(=O)C(C)=CC=CC(C)C(O)C(C)C(O)C(C)C(OC(C)=O)C1C (stereo unspecified) | 0.468 ± 0.18 | 0.717 ± 0.33 | 0.8414 ± 0.0057 | 0.862 ± 0.32 | 0.507 ± 0.0061 | 0.288 ± 0.02 | 0.399 ± 0.0045 | 0.0919 ± 0.015 | 0.175 ± 0.081 | 0.464 ± 0.051 | 0.0875 ± 0.0034 |
| NC(=O)[C@@H]1C(=O)C[C@@H]2C[C@@H]3Cc4cccc(O)c4C(=O)[C@@H]3C(=O)[C@]2(O)C1=O | 1.02 ± 0.18 | 0.519 ± 0.062 | 0.963 ± 0.042 | 0.976 ± 0.11 | 0.822 ± 0.017 | 1.08 ± 0.021 | 0.796 ± 0.086 | 0.328 ± 0.11 | 0.62 ± 0.39 | 1.01 ± 0.2 | 0.715 ± 0.048 |
| CC(C)CCCC(=O)N[C@@H](CCNCS(=O)(=O)O)C(=O)N[C@H](C(=O)N[C@@H](CCNCS(=O)(=O)O)C(=O)N[C@H]1CCNC(=O)[C@H]([C@@H](C)O)NC(=O)[C@H](CCNCS(=O)(=O)O)NC(=O)[C@H](CCNCS(=O)(=O)O)NC(=O)[C@H](CC(C)C)NC(=O)[C@H](CC(C)C)NC(=O)[C@H](CCNCS(=O)(=O)O)NC1=O)[C@@H](C)O | 0.555 ± 0.027 | 0.608 ± 0.27 | 1.01 ± 0.41 | 1.14 ± 0.27 | 0.8249 ± 0.007 | 1.0459 ± 0.00074 | 0.666 ± 0.056 | 0.723 ± 0.12 | 0.585 ± 0.35 | 0.903 ± 0.13 | 0.813 ± 0.041 |
| COc1cc2c(cc1OC)C(=O)C(CC1CCN(Cc3ccccc3)CC1)C2.Cl (stereo unspecified) | 0.363 ± 0.072 | 0.802 ± 0.32 | 1.19 ± 0.057 | 1.18 ± 0.28 | 0.713 ± 0.2 | 0.766 ± 0.067 | 0.892 ± 0.1 | 0.486 ± 0.059 | 0.456 ± 0.32 | 0.934 ± 0.17 | 0.85 ± 0.011 |
